Source: PubChem BioAssay AID1347081 (National Center for Advancing Translational Sciences (NCATS), 2019)
Records with an inconclusive call do not appear. Entries that show only a call come without a potency. A number with no mark means an inactive call. Active and inactive are the calls of the source. The call rests on the fitted dose curve.

assay: qHTS for Inhibitors of the Functional Ribonucleoprotein Complex (vRNP) of Lassa (LASV) Arenavirus: Viability assay - alamar blue signal for LASV Confirmatory Screen; conditions: LASV vRNP counter-screen cells; series mostly up to 53.9 µM

Structure (SMILES)	Potency	activity change, negative = decreased viability
CN(C)c1ccc(O)c2c1C[C@H]1C[C@H]3[C@H](N(C)C)C(=O)C(C(N)=O)=C(O)[C@@]3(O)C(=O)C1=C2O	inactive	–
CCCCC/C(C=O)=C\c1ccccc1	inactive	–
CCCCC[C@H](O)/C=C/C=C/C/C=C\CCCC(=O)O	–	20.4% [at 0.666 µM]
CCCCCN=C(N)N/N=C/c1c[nH]c2ccc(OC)cc12	8.63 µM (active)	–
O=C(Nc1ccccc1)Nc1ccc(-c2ccc(C(=O)[C@H]3CCC[C@H]3C(=O)O)cc2)cc1	inactive	–
Clc1nccc2c1ccc1ccccc12	inactive	–
CC[C@@H](C(=O)O)[C@@H]1O[C@@H]([C@@H](C)[C@H](O)[C@H](C)C(=O)[C@H](CC)[C@H]2O[C@]3(C=C[C@@H](O)[C@]4(CC[C@@](C)([C@H]5CC[C@](O)(CC)[C@H](C)O5)O4)O3)[C@H](C)C[C@@H]2C)[C@@H](C)C[C@@H]1C	1.57 µM (active)	–
Cc1cnc(NC(=O)C2=C(O)c3ccccc3S(=O)(=O)N2C)s1	inactive	–
Cc1ncc([N+](=O)[O-])n1CC(C)O (centres undefined)	inactive	–
Cn1cc(-c2ccncc2)c(-c2ccc(OCc3ccc4ccccc4n3)cc2)n1	21.7 µM (active)	–
CC(C)=CCC/C(C)=C/CC/C(C)=C/CC[C@]1(C)CCc2c(C)c(O)c(C)c(C)c2O1	–	6.56% [at 6 µM]
Oc1cc(Cl)ccc1Oc1ccc(Cl)cc1Cl	39.5 µM (active)	–
CCC(c1ccc(O)cc1)C(CC)c1ccc(O)cc1 (centres undefined)	inactive	–
CCC[C@H](N[C@@H](C)C(=O)N1[C@@H]2CCCC[C@H]2C[C@H]1C(=O)O)C(=O)OCC	inactive	–
